Screens: PubChem, National Center for Advancing Translational Sciences (NCATS)
Rows were chosen to be rich in hits. Some 10% of all compounds tested hit in one or more screens of this group.
ALOX12 inhib – 12-hLO (ALOX12) enzyme inhibition; P18054; purified 12-hLO, xylenol orange hydroperoxide absorbance; Potency, µM (top dose mostly 57.1 µM), most hits filed as inhibitors; 150,000 tested, 0.12% active; AID 1452; active means well fitted inhibition curve with a large enough effect; inconclusive means small, poorly fitted or top-dose-only effect; further: nearly all actives have a fitted effect of over 55% in size
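150 nM 12hLO, 25 mM Hepes pH 7.0 + 0.01% Triton X-100; cpd preinc 15 min RT; 40 uM arachidonic acid, 30 min RT; Fe-XO 30 min; A573/A405 ratio as read-out.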
Lamin A splicing – modulators of lamin A splicing | HeLa LMNA splicing GFP/RFP minigene ratio, 48 h | Potency, µM (highest dose often 46.1 µM), actives largely listed as inhibitors | 200,000 tested, 0.01% active; active means well fitted inhibition curve with a large enough effect in the signal ratio, with a control signal flat, not every such curve was filed as active; inconclusive means small, poorly fitted or top-dose-only effect, or effect the other way, or a change in a side signal; the % refers to the signal ratio
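Read-out is the ratio of GFP to DsRed2 object intensity, acquired by 488 nm laser-scanning cytometry on HeLa lamin A-EGFP minigene reporter cells. Compound incubation 48 hrs at 37 °C in Opti-MEM with 2% FBS; DMSO 0.5% final.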
PNC assembly inh – blocks assembly of the perinucleolar compartment. PC3M PTB-GFP, PNC prevalence imaging, 16 h; stronger effect = lower value. activity change (PNC), negative = inhibition, % at 10 µM. 140,000 tested, 3.1% active. AID 2417;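 active means readout at or below -70, meaning at least 70% loss of cells showing the perinucleolar compartment, a nuclear body marking cancer cells; inconclusive means readout between -30 and a set limit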
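Read-out is percentage of cells bearing a perinucleolar compartment, from automated 20x imaging of fixed, Hoechst-stained PC3M PTB-GFP cells. Cells were seeded 4 h, then exposed 16 h to compound (23 nl of library stock) in duplicate plates.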
HPGD block – HPGD (human) dehydrogenase inhibition; P15428; purified HPGD, NADH fluorescence kinetic, PGE2 substrate; 150,000 tested, 4.3% active; Potency, µM, usual class: inhibitors
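NADH formation kinetics: reaction with 30 uM PGE2 and 1 mM NAD+ (final), 20 nM enzyme, Tris-HCl pH 8 with Tween 20, after 15 min compound preincubation at room temperature. Fluorescence change, last versus first of five reads.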
ALDH1A1 inh – ALDH1A1 (human) enzyme inhibition; 220,000 tested, 7.3% active; Purified ALDH1A1, NADH fluorescence, propionaldehyde substrate; Potency, µM (series often up to 75.3 µM), usual class: inhibitors; AID 1030; P00352
Target sequence (P00352 whole entry, looked up): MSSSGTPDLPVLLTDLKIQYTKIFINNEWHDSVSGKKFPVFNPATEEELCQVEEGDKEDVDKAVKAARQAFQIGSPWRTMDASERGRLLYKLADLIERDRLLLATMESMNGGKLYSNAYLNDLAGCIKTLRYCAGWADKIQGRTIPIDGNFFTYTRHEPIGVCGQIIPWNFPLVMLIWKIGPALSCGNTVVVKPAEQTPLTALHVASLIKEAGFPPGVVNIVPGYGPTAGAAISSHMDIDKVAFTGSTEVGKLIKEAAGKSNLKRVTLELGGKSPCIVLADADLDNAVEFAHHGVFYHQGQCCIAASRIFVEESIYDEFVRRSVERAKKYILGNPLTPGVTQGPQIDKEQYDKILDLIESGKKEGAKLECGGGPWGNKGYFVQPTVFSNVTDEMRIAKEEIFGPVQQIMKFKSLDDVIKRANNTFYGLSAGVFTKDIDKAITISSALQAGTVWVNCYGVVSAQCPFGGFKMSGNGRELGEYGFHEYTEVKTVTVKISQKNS
A number is an active result; . = inactive; ? = inconclusive; / = no result shown; ! = not active in a repeat; [ ] = dose if it differs, or a comment. Unless noted, the call rests on the fitted dose curve; in most records, active means well fitted inhibition curve with a large enough effect (not every such curve was filed as active); inconclusive means small, poorly fitted or top-dose-only effect, or another doubt; inactive means no such curve, though single readings can be large or run the other way.

SMILES | ALOX12 inhib | Lamin A splicing | PNC assembly inh | HPGD block | ALDH1A1 inh
CCN(CC)S(=O)(=O)N1CCC(C(=O)NCc2ccc(C)cc2)CC1 | . | . | . | . | 4.5µM
COc1ccccc1NC(=O)CSc1nnnn1-c1ccc(C)cc1 | . | . | ? | . | .
CNC(=O)c1ccc(OCc2ccccc2)c(OC)c1 | . | . | -107 | . | .
COc1ccc(Cl)cc1NC(=O)CNc1ccccc1CN(C)C1CCCCC1 | / | / | / | / | 8.9µM
Cn1c(=S)c2[nH]c(SCc3cccnc3)nc2n(C)c1=O | .[11.4 µM] | / | / | 4µM | ?
CCCn1c(-c2ccc(F)cc2)nc2c(NCCCN(CCO)CCO)nc(C)nc21 | . | / | / | ? | ?
C=CCNC(=O)c1ccccc1Cl | . | . | . | 16µM | .
CCCOc1ccc(C2c3c(oc4ccccc4c3=O)C(=O)N2CCCN2CCOCC2)cc1 (configuration not stated) | . | . | . | . | 8.91µM
O=C(c1ccncc1)N1N=C(C2CCCCC2)CC1(O)C(F)(F)F (configuration not stated) | / | / | / | / | .
O=C(Nc1nccs1)C12CC3CC(C1)CC(C(=O)Nc1nccs1)(C3)C2 | . | . | -88 | . | .
COc1ccc(CCNC(=O)C2CCN(c3ncnc4c3nc3n4CCCCC3)CC2)c(OC)c1 | / | . | / | / | /
CCOc1ccc(C(=O)CCN2CCCCCC2)cc1 | . | ? | . | . | 0.063µM
CCCn1c(=O)c(Cc2ccccc2)c(O)c2ccccc21 | . | ? | . | ? | ?
O=C(NCCc1c[nH]c2ccccc12)C1CCN(S(=O)(=O)c2ccccc2F)CC1 | / | . | / | / | ?
COc1ccc2[nH]c(=O)c(CN(Cc3nnnn3Cc3ccco3)C3CCCCC3)cc2c1 | ? | . | . | ? | ?
CCCC(=O)NCC(c1ccc2c(c1)OCO2)N1CCN(c2ccc(F)cc2)CC1 (configuration not stated) | / | . | / | / | /
Cc1ccccc1NC(=O)CC1SC(=O)N(c2ccccc2)C1=O (configuration not stated) | . | . | . | ? | 16µM
O=C(CSc1nc2ccccc2c(=O)n1-c1ccccc1)NCc1ccc2c(c1)OCO2 | . | . | . | . | ?
COc1ccc2c(c1)-c1ccccc1S(=O)(=O)N2C(C)=O | . | . | -114.2 | . | ?
CCC(=O)N1CCc2cc(CNC(=O)Nc3cc(OC)c(OC)c(OC)c3)ccc21 | / | . | / | / | /
O=C(Nc1c2c(nn1-c1ccccc1)CS(=O)C2)c1ccc(S(=O)(=O)N2CCOCC2)cc1 (configuration not stated) | / | . | / | / | .
O=C(c1ccco1)N1CCN(C(=O)c2ccc(COc3ccc4c(c3)CCC4)o2)CC1 | . | . | . | 28µM | 28µM
CCOc1ccc(NC(=O)CN2CCN(CC(=O)Nc3ccc(F)cc3F)CC2)cc1 | / | . | / | / | /
CCOc1ccc(NC(=O)CC2SC(=O)N(c3ccccc3)C2=O)cc1 (configuration not stated) | / | / | / | / | 7.9µM
COC(=O)CC[C@@H](C)[C@H]1CC[C@H]2[C@H]3CC[C@H]4C[C@@H]5CC[C@@]4(C)C3(O5)[C@@H](Br)[C@@H](Br)[C@@]12C | .[11.4 µM] | / | / | / | /
SMILES | ALOX12 inhib | Lamin A splicing | PNC assembly inh | HPGD block | ALDH1A1 inh
Cc1c(Cl)cccc1NC(=O)c1oc2ccc(S(=O)(=O)N3CCC4(CC3)OCCO4)cc2c1C | / | . | / | / | /
Cc1ccccc1-n1c(C)cc(/C=C(\C#N)C(=O)NCC2CCCO2)c1C (configuration not stated) | . | ? | . | . | 14µM
Cc1ccccc1Oc1nc(-c2ccccn2)nc2ccccc12 | / | ? | / | / | .
O=c1c2c3c(sc2nc2n1CCCCC2)CCCC3 | . | ? | . | ? | 35µM
Cc1ccc2[nH]c(C(=O)Nc3ccccc3)cc2c1 | / | . | / | / | /
Cc1ccc(NC(=O)COc2ccc(S(=O)(=O)N3CCOCC3)cc2)cc1 | . | . | . | . | .
CCOC(=O)CN1C(=O)C(O)(CC(=O)c2ccco2)c2ccccc21 (configuration not stated) | . | . | ? | . | 0.16µM
CC(C)c1ccc(NC(=O)CSC2=Nc3ccccc3C3=NC(CC(=O)NCc4ccco4)C(=O)N23)cc1 (configuration not stated) | / | . | / | / | /
NC(=O)COC(=O)CNC(=O)c1sc2ccccc2c1Cl | / | . | / | / | 22.4µM
O=C(O)/C=C/C(=O)NNC(=O)c1cccc(Br)c1 | . | . | . | . | 20µM
O=C1COc2ccc(C(=O)CSc3nnc(-c4cccs4)n3Cc3ccccc3)cc2N1 | . | . | . | . | ?
Cc1cccc(C(=O)N2CCCCCC2)c1 | . | . | . | 5µM | .
O=C(COc1ccc(Cl)cc1)Nc1ccc2nc(SCC(=O)N3CCCC3)sc2c1 | / | . | / | / | /
CC(C)C[C@@H](CC(=O)N[C@H](CC(=O)N[C@@H]1CCCC[C@H]1C(=O)N[C@H](CC(=O)N[C@@H](CCC(=O)O)CC(=O)O)CC(C)C)C(C)C)NC(=O)[C@@H]1CCCC[C@H]1N | . | / | / | . | ?
CC#N | . | / | / | . | .
CCCN1C(=O)SC(CC(=O)Nc2ccc(Br)cc2)C1=O (configuration not stated) | . | . | . | . | ?
CCn1c(=O)c(-c2ccccc2)c(O)c2ccccc21 | . | . | . | . | .
CCCC(O)(CCN1CCOCC1)c1ccc(Br)cc1 (configuration not stated) | . | . | . | . | 5µM
O=C1CC[C@H](C(=O)O)N1 | / | / | / | / | .
Cc1cccc(OCC(=O)Nc2ccc(S(=O)(=O)N3CCCC3)cc2)c1 | . | ? | -99.0 | . | ?
O=C(NCc1ccccc1)c1csc2c1CCCCC2 | . | . | . | 8.91µM | 17.8µM
CN1CCN(C2=C(Cl)C(=O)N(c3ccc(Cl)c(Cl)c3)C2=O)CC1 | ? | ? | . | . | 25µM
COc1cc2c(cc1OC)C(c1ccc(N(C)C)cc1)CC(=O)N2 (configuration not stated) | . | . | . | . | 8.9µM
C[C@H](CCC(=O)O)[C@H]1CC[C@H]2[C@H]3C(C[C@H](O)[C@]12C)[C@@]1(C)CC[C@@H](O)C[C@H]1C[C@H]3O (some centres not stated) | . | / | / | . | .
COc1cccc(/C(C#N)=C/c2c(-c3ccc(Cl)cc3)nc3c(C)cccn23)c1 | . | ? | -99 | . | .
Cc1ccc(NC(=O)C(NC2CCCc3ccccc32)c2ccccc2)cc1Cl (configuration not stated) | . | ? | . | . | 14µM
